Active and inactive are the calls of the source. The calls were made as follows: active = hit-call score of the fitted dose curve at least 0.9, where 1 is the maximum; inactive = score below 0.9.
How the values were obtained:
[1] = read-out: Interleukin-1 alpha (IL1a), IL1A (gene 3552); assay: BSK_KF3CT_IL1a: BioMAP Diversity Plus: KF3CT Assay for Interleukin-1 alpha (IL1a) Biomarker Activity (AID 2283070); settings: primary human keratinocytes with fibroblasts; actives raise or lower the signal
How it was run: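 Chemicals were dosed onto co-cultured human keratinocytes and foreskin fibroblasts, IL-1a was quantified by ELISA at 24 h, and activity was fitted in both directions relative to DMSO controls.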

[2] = read-out: Transforming growth factor beta 1 (TGFb1), TGFB1 (gene 7040); assay: BSK_KF3CT_TGFb1: BioMAP Diversity Plus: KF3CT Assay for Transforming growth factor beta 1 (TGFb1) Biomarker Activity (AID 2283072); settings: primary human keratinocytes with fibroblasts; actives raise or lower the signal
How it was run: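 Signal changes in either direction, relative to DMSO, define activity here. TGF-b1 is read by ELISA from a human keratinocyte-fibroblast co-culture 24 h post-dose.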

[3] = read-out: C-C motif chemokine 2 (Homo sapiens) (UniProt P13500); assay: BSK_KF3CT_MCP1: BioMAP Diversity Plus: KF3CT Assay for Monocyte Chemoattractant Protein 1 (MCP1/CCL2) Biomarker Activity (AID 2283073); settings: primary human keratinocytes with fibroblasts; actives raise or lower the signal
How it was run: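 Keratinocytes and foreskin fibroblasts were co-cultured, dosed with chemical, and sampled 24 h later. MCP-1 was quantified by ELISA, and the endpoint was analyzed with bidirectional fitting using DMSO as negative control.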

[4] = read-out: Matrix Metallopeptidase 9 (MMP9), MMP9 (gene 4318); assay: BSK_KF3CT_MMP9: BioMAP Diversity Plus: KF3CT Assay for Matrix Metallopeptidase 9 (MMP9) Biomarker Activity (AID 2283074); settings: primary human keratinocytes with fibroblasts; actives raise or lower the signal;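 as to AC50: MMP9 protein level quantified by ELISA in the co-culture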
How it was run: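 Human keratinocyte/foreskin fibroblast co-culture; compound added; 24 h; MMP-9 by ELISA; bidirectional fit vs DMSO baseline.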

[5] = read-out: urokinase plasminogen activator (uPA), PLAU (gene 5328); assay: BSK_KF3CT_uPA: BioMAP Diversity Plus: KF3CT Assay for urokinase plasminogen activator (uPA) Biomarker Activity (AID 2283075); settings: primary human keratinocytes with fibroblasts; actives raise or lower the signal
How it was run: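 ELISA readout of uPA, analyzed for signal gain or loss relative to DMSO, from a human primary keratinocyte–foreskin fibroblast co-culture measured 24 h after chemical treatment.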

CD40, CD40 (gene 958) [6] = assay: BSK_LPS_CD40: BioMAP Diversity Plus: LPS Assay for CD40 Biomarker Activity (AID 2283076); settings: primary human HUVEC with PBMC; actives raise or lower the signal
How it was run: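 CD40 signal, measured by ELISA, is fitted in both directions relative to DMSO vehicle. The system is an LPS-driven human vascular primary co-culture of endothelial cells and PBMC, sampled 24 h after compound addition.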

[7] = read-out: E-selectin (Homo sapiens) (UniProt P16581); assay: BSK_LPS_Eselectin: BioMAP Diversity Plus: LPS Assay for Eselectin Biomarker Activity (AID 2283077); settings: primary human HUVEC with PBMC; actives raise or lower the signal
How it was run: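 Signal of E-selectin, detected by ELISA, served as the endpoint; cells were umbilical vein endothelium with PBMC, read 24 h after treatment. DMSO defined baseline, and both increases and decreases were fitted.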

[8] = read-out: Interleukin-8 (IL8), CXCL8 (gene 3576); assay: BSK_LPS_IL8: BioMAP Diversity Plus: LPS Assay for Interleukin-8 (IL8) Biomarker Activity (AID 2283078); settings: primary human HUVEC with PBMC; actives raise or lower the signal
How it was run: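 Endothelial cells and PBMC from human donors are co-cultured, treated with chemicals and LPS, then assayed for IL-8 by ELISA after 24 h. Parallel SRB staining (0.1% SRB after 10% TCA fixation, 560 nm) flags cytotoxicity.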

[9] = BSK_LPS_SRB: Viability Assessment in the BioMAP Diversity Plus: LPS Assay (AID 2283079); settings: primary human HUVEC with PBMC;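 also: total protein by sulforhodamine B absorbance as a cytotoxicity measure; measured one day after compound addition; fitted in both directions against DMSO so loss or gain of signal counts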
How it was run: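 Overt cytotoxicity was gauged by sulforhodamine B total-protein staining in a primary human vascular endothelial and mononuclear cell co-culture 24 h post-dosing. Activity was fitted in both directions relative to DMSO.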

[10] = read-out: Interleukin-1 alpha (IL1a), IL1A (gene 3552); assay: BSK_LPS_IL1a: BioMAP Diversity Plus: LPS Assay for Interleukin-1 alpha (IL1a) Biomarker Activity (AID 2283080); settings: primary human HUVEC with PBMC; actives raise or lower the signal
How it was run: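 Measured: IL-1 alpha via ELISA at 24 h in LPS-activated human umbilical vein endothelium–PBMC co-culture. Baseline: DMSO, bidirectional fitting.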

[11] = read-out: Monocyte Chemoattractant Protein-1 (MCP1), CCL2 (gene 6347); assay: BSK_LPS_MCP1: BioMAP Diversity Plus: LPS Assay for Monocyte Chemoattractant Protein-1 (MCP1) Biomarker Activity (AID 2283081); settings: primary human HUVEC with PBMC; actives raise or lower the signal
How it was run: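 LPS-stimulated HUVEC/PBMC co-culture; chemical, 24 h; MCP-1 by ELISA; bidirectional fit vs DMSO; cytotoxicity via SRB (0.1% stain, 10% TCA fix, 560 nm) in parallel wells.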

[12] = BSK_LPS_PGE2: BioMAP Diversity Plus: LPS Assay for Prostaglandin E2 (PGE2) Biomarker Activity (AID 2283082); settings: primary human HUVEC with PBMC; actives raise or lower the signal;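 as to AC50: secreted prostaglandin E2 measured by ELISA in LPS-stimulated co-culture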
How it was run: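 Endpoint derived from bidirectional curve fitting versus DMSO of ELISA-measured PGE2 in LPS-stimulated human primary vascular co-culture (HUVEC with PBMC) harvested at 24 h.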

[13] = read-out: Macrophage colony-stimulating factor (MCSF), CSF1 (gene 1435); assay: BSK_LPS_MCSF: BioMAP Diversity Plus: LPS Assay for Macrophage colony-stimulating factor (MCSF) Biomarker Activity (AID 2283083); settings: primary human HUVEC with PBMC; actives raise or lower the signal
How it was run: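 Compound is added to a human vascular primary co-culture of umbilical vein endothelium and blood mononuclear cells. After 24 h, M-CSF is quantified by ELISA. Signal changes are fitted in both directions against DMSO.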

[14] = read-out: Tissue Factor, F3 (gene 2152); assay: BSK_LPS_TissueFactor: BioMAP Diversity Plus: LPS Assay for Tissue Factor Biomarker Activity (AID 2283084); settings: primary human HUVEC with PBMC; actives raise or lower the signal
How it was run: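 In this co-culture system of umbilical vein endothelium with PBMC, stimulated with LPS, cell-surface CD142 is detected by ELISA at 24 h. Endpoint values derive from bidirectional fitting, DMSO serving as baseline.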

[15] = read-out: Tumor necrosis factor (Homo sapiens) (UniProt P01375); assay: BSK_LPS_TNFa: BioMAP Diversity Plus: LPS Assay for Tumour Necrosis Factor alpha (TNFa) Biomarker Activity (AID 2283085); settings: primary human HUVEC with PBMC; actives raise or lower the signal;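 as to AC50: TNFa protein level quantified by ELISA in the co-culture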
How it was run: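 Primary human vascular co-culture of HUVEC and PBMC; TNFa ELISA 24 h after treatment, analysed as increase or decrease relative to DMSO control.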

[16] = read-out: Vascular cell adhesion molecule 1 (VCAM1), VCAM1 (gene 7412); assay: BSK_LPS_VCAM1: BioMAP Diversity Plus: LPS Assay for Vascular cell adhesion molecule 1 (VCAM1) Biomarker Activity (AID 2283086); settings: primary human HUVEC with PBMC; actives raise or lower the signal
How it was run: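 Primary human vascular co-culture (umbilical vein endothelium plus PBMC) stimulated with LPS received chemical; 24 h later VCAM-1 was read by ELISA. Overt cytotoxicity was assessed by sulforhodamine B staining of parallel cultures at the same time point.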

CD38, CD38 (gene 952) = assay: BSK_SAg_CD38: BioMAP Diversity Plus: SAg Assay for CD38 Biomarker Activity (AID 2283087); settings: primary human HUVEC with PBMC; actives raise or lower the signal
How it was run: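 Fluorescence ELISA of cell-surface CD38 served as the read-out, with either increase or decrease fitted against DMSO controls. Cells were a human umbilical vein endothelium plus PBMC co-culture under SEB/TSST-1 stimulation, measured 24 h after dosing.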

CD40, CD40 (gene 958) [17] = assay: BSK_SAg_CD40: BioMAP Diversity Plus: SAg Assay for CD40 Biomarker Activity (AID 2283088); settings: primary human HUVEC with PBMC; actives raise or lower the signal
How it was run: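 Fluorescence ELISA read-out of CD40 from umbilical vein endothelium plus peripheral blood mononuclear cells, sampled 24 h after dosing. Values come from bidirectional curve fitting with DMSO as baseline.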

CD69, CD69 (gene 969) = assay: BSK_SAg_CD69: BioMAP Diversity Plus: SAg Assay for CD69 Biomarker Activity (AID 2283089); settings: primary human HUVEC with PBMC; actives raise or lower the signal;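 as to AC50: cell surface CD69 protein quantified by ELISA with fluorescence detection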
How it was run: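 Endothelial/PBMC co-culture; chemical added; 24 h incubation; CD69 ELISA with fluorescence detection; bidirectional fit vs DMSO.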

[18] = read-out: TIMP metallopeptidase inhibitor 2 (TIMP2), TIMP2 (gene 7077); assay: BSK_KF3CT_TIMP2: BioMAP Diversity Plus: KF3CT Assay for TIMP metallopeptidase inhibitor 2 (TIMP2) Biomarker Activity (AID 2283071); settings: primary human keratinocytes with fibroblasts; actives raise or lower the signal
How it was run: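 Keratinocyte–fibroblast co-culture, 24 h exposure; TIMP-2 ELISA, DMSO-normalised bidirectional fit. Parallel SRB (0.1%, TCA-fixed, 560 nm) total-protein staining gauges cytotoxicity.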

Measured: AC50

Sequence of Tumor necrosis factor (Homo sapiens) (P01375 whole entry, looked up): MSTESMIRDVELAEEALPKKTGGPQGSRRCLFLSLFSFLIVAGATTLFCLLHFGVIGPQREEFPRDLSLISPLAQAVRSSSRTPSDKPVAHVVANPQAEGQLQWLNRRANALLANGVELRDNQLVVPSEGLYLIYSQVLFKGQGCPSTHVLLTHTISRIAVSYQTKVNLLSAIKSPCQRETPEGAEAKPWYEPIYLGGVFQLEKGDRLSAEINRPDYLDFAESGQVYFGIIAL
Sequence of E-selectin (Homo sapiens) (P16581 whole entry, looked up): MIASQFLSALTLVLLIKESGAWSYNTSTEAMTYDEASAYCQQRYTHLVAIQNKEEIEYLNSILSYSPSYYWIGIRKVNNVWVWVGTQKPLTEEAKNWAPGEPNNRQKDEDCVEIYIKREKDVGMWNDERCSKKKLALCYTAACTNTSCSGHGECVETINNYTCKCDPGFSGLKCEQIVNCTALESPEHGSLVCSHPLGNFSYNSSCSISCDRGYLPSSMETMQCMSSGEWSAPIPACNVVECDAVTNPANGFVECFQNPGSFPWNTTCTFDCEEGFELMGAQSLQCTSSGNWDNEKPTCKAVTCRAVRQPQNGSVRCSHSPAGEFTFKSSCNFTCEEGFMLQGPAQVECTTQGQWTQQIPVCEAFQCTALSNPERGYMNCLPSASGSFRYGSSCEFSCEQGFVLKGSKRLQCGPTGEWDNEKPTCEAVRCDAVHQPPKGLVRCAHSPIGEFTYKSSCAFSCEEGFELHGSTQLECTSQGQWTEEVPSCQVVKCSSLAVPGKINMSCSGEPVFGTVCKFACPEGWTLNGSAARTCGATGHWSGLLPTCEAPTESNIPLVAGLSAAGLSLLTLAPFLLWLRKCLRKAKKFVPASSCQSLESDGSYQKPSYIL

CCSC(=O)N(CC(C)C)CC(C)C
not listed: [18]
inactive: all other assays above

CCOC(=O)C(C)Oc1ccc(Oc2nc3ccc(Cl)cc3o2)cc1 (configuration not stated)
active: [4] 9.61 µM | [12] 24.3 µM | CD38, CD38 (gene 952) 23.6 µM | CD40, CD40 (gene 958) [17] 12 µM
not listed: [18]
inactive: all other assays above

O=C(Nc1ccc([N+](=O)[O-])cc1Cl)c1cc(Cl)ccc1O
inactive: [2] | [7] | [14]
active: [1] 0.735 µM | [18] 0.436 µM | [3] 0.148 µM | [4] 0.313 µM | [5] 0.266 µM | CD40, CD40 (gene 958) [6] 0.161 µM | [8] 0.47 µM | [9] 0.445 µM | [12] 0.178 µM | [13] 0.148 µM | [15] 0.583 µM | [16] 0.175 µM | CD38, CD38 (gene 952) 0.148 µM | CD40, CD40 (gene 958) [17] 0.17 µM | CD69, CD69 (gene 969) 0.335 µM

CC(=O)S[C@@H]1CC2=CC(=O)CC[C@]2(C)[C@H]2CC[C@@]3(C)[C@@H](CC[C@@]34CCC(=O)O4)[C@H]12
inactive: [18] | [2] | [3] | [4] | [5]
active: [1] 30.7 µM | CD40, CD40 (gene 958) [6] 25 µM | [7] 22.5 µM | [8] 15.9 µM | [9] 20.9 µM | [12] 15.6 µM | [13] 22 µM | [14] 20 µM | [15] 13.9 µM | [16] 29.7 µM | CD38, CD38 (gene 952) 19.3 µM | CD40, CD40 (gene 958) [17] 20 µM | CD69, CD69 (gene 969) 13.9 µM

O=C(c1ccc(O)cc1O)c1ccc(O)cc1O
not listed: [10]
inactive: all other assays above

C=CCOC(Cn1ccnc1)c1ccc(Cl)cc1Cl (configuration not stated)
active: CD40, CD40 (gene 958) [6] 22.2 µM | [12] 0.27 µM
not listed: [10]
inactive: all other assays above

CC(C)(C)[C@@H](O)[C@@H](Cc1ccc(Cl)cc1)n1cncn1
active: [10] 3.97 µM
not listed: [18]
inactive: all other assays above

CN(C)C(=O)Nc1ccc(Cl)c(Cl)c1
active: [12] 7.82 µM
not listed: [18]
inactive: all other assays above

CCCCOC(=O)[C@@H](C)Oc1ccc(Oc2ccc(C(F)(F)F)cn2)cc1
not listed: [10]
inactive: all other assays above

c1ccc2[nH]c(-c3cscn3)nc2c1
inactive: all assays above

C#CCOC(=O)[C@@H](C)Oc1ccc(Oc2ncc(Cl)cc2F)cc1
not listed: [10]
inactive: all other assays above

S=C([S-])NCCNC(=S)[S-].[Mn+2]
active: [4] 36.6 µM | [7] 7.58 µM | [13] 13.2 µM | [15] 20 µM | [16] 14.7 µM | CD38, CD38 (gene 952) 14.6 µM
not listed: [18]
inactive: all other assays above
